Whole data set: some 25,000 sequences, median “ln(normalized median fluorescence intensity)” near 9.7, cut for the highest 2% near 11. This excerpt belongs to a sample that is enriched for the highest values.

Consider 45 sequences from the supplement of paper PMC11417369.

The assay has as its system PfAP2-HC AP2 domain (GST-tagged). Nature of the assay: gcPBM binding intensity (ln(normalized median fluorescence intensity)); higher = stronger DNA binding. The method in brief: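 GST-tagged P. falciparum DNA-binding domains, expressed in E. coli (about 25 μg on average), were applied for 1 h to an Agilent 4 × 180k array of primer-extended double-stranded 36-bp intergenic genomic probes plus negative controls. The binding buffer was 1× PBS with 1% milk, 0.2 mg/ml BSA, 0.5% salmon testes DNA and 0.03% Triton X-100. Bound protein was detected with Alexa488 anti-GST antibody and scanned at 488 nm. Binding intensity is the highest Masliner-normalised natural-log median intensity across replicate spots of either probe orientation.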
In the case of “TACATATTACTATTCAGTACATATTTTTTTTTCATT [XGTACX_site7468]”, the “gcPBM binding intensity (ln)” value is 9.81. Regarding “AGTATACATATATATACACACACATATATATATATA [CACACA_site7883]”, the “gcPBM binding intensity (ln)” value was 9.87.

Consider “TTATTTTATTTTAAAAAAAACAATATAAATTCAAAG [GTGCAC_negctrl_site57]”, for which the “gcPBM binding intensity (ln)” value amounted to 9.09. To “ATATTTTTTTATAAATGTACAAAAATAATATTGCAT [XGTACX_site7399]” belongs 9.48. As for “TACATACATACATACACACACACATATATATATATA [CACACA_site42]”, the “gcPBM binding intensity (ln)” value stood at 10.2. “AACACGCGCGGACACACACACACACCCACATATATA [CACACA_site5252]”: the “gcPBM binding intensity (ln)” value worked out at 11.3. On to “TAATATATTTATAAGTGTACACATTATATAAATCCC [XGTACX_site8875]”, for which the “gcPBM binding intensity (ln)” value was found to be 9.64. For “CAATCAAATGGACACACACACACCTAAACATAAAAG [CACACA_site5524]”, the “gcPBM binding intensity (ln)” value turned out to be 10.5. With “AGTATACTCGGACACACACACACATATATATATATA [CACACA_site5031]”, the “gcPBM binding intensity (ln)” value is 11.7. As to “TACAATTTAAAACACACACACAATAATACATATATA [CACACA_site1251]”, the “gcPBM binding intensity (ln)” value came out at 11. Consider “AGCATTTTAAAAGAAAAAAAAAAAAAAAAAAAAATA [GTGCAC_negctrl_site723]”, for which the “gcPBM binding intensity (ln)” value stood at 9.17. Consider “ACATATACAAGACACACACACAACGTTTTAATAAAT [CACACA_site7017]”, for which the “gcPBM binding intensity (ln)” value was determined as 11.2. To “AAAAAAAACGGACACACACACATACCCATACATACA [CACACA_site5574]” belongs 10.5. In the case of “AACTATAACTAAAAAAATCACATAAAATATTTTATT [TGCATGCA_negctrl_site363]”, the “gcPBM binding intensity (ln)” value was determined as 9.46. In the case of “AAACAATTTAGACATACACACAAAAATAATATTATA [CACACA_site384]” it was 10.3; in that of “AAAAATTTTTTTTCATTTGTTTTTATTCCGTAAAAA [CACACA_negctrl_site1217]”, 9.17; in that of “GTAAGTTTGAATACACGTACAAATTTATTAAAGTCC [XGTACX_site6722]”, 9.72. For the sequence “ATTCATTCATATGTTACACACACACCCACCCATAAA [CACACA_site9066]”, the “gcPBM binding intensity (ln)” value stood at 10.1. To “TATATATAGAAACACACACACACATATATATATATA [CACACA_site4116]” belongs 10.3; to “AATAAATAAAAATTATGTACATATATAAAAAATACA [XGTACX_site8581]”, 9.82. As for “CATACCTATAGACACACACACACACGCACGCACAAA [CACACA_site6374]”, the “gcPBM binding intensity (ln)” value amounted to 10.4.

As for “AAAAAAAAAAAGCACACACACATATGAGTATATATA [CACACA_site4683]”, the “gcPBM binding intensity (ln)” value was 10.3. For the sequence “CATACTCACCAACACACACACACACCCATATAGAAT [CACACA_site592]”, the “gcPBM binding intensity (ln)” value was 11.1.

As for “AGGGTTACAAGAGGAACACACAAAAAAATAAATAAA [CACACA_site1436]”, the “gcPBM binding intensity (ln)” value turned out to be 10. Turning to “TGTATTTATTAATGTACACACATGCGTATGTTCGTT [CACACA_site5892]”, the “gcPBM binding intensity (ln)” value stood at 9.96. Regarding “TTGTTATAGAAGCATTCACACACACCCATACATACA [CACACA_site8414]”, the “gcPBM binding intensity (ln)” value stood at 10.8. To “TTTTCTTGTAAATTACGTACGAATGTGTAGAGAAAT [XGTACX_site1339]” belongs 9.47; to “TAAATTATAAATTGCACACATATTTTTATATTTATA [CACACA_site2976]”, 9.77; to “CCACACTTAAAATACACACACACCAAAAAAAAAAAA [CACACA_site2709]”, 11.3. Regarding “AAAAAAAAAAAAAAATGTACAAAAATTACTATAAAA [XGTACX_site7683]”, the “gcPBM binding intensity (ln)” value worked out at 9.48. With “AATATATATTAAATATGTACTTATTTTTTGGTTGCT [XGTACX_site3613]”, the “gcPBM binding intensity (ln)” value was determined as 9.63. Turning to “TTAAACTTGAAACACACACACACACCGATATAAAAA [CACACA_site4578]”, the “gcPBM binding intensity (ln)” value was determined as 10.5. As to “TTTAATTCTTATATTTGTACAGATTCATAATTAAAT [XGTACX_site7465]”, the “gcPBM binding intensity (ln)” value turned out to be 9.41. In the case of “CCCTTTTTTTTTTAATGTACATATAATTATATATTT [XGTACX_site8568]”, the “gcPBM binding intensity (ln)” value amounted to 9.88. With “TATATATACAGACACATACACACAAATAAAAAAACA [CACACA_site3413]”, the “gcPBM binding intensity (ln)” value was 10.3.

“AAAAAAAAAAAAAAAACACACACATATATATATATA [CACACA_site8571]”: the “gcPBM binding intensity (ln)” value came out at 9.9.

Take “ATAATATATGAAAAAACGATTTTTTCATTTTAAATA [XGTACX_negctrl_site146]”: the “gcPBM binding intensity (ln)” value came out at 9.51. On to “AAAGGATATAGACACACACACACATATATATATATA [CACACA_site2200]”, for which the “gcPBM binding intensity (ln)” value was 11.4. In the case of “TAAAGGCAAACAAACACACACACATATATACATATA [CACACA_site2123]” it was 11.1; in that of “TTAAAATTTTTCAAAAGTACATAAATAATATATATT [XGTACX_site4694]”, 9.32; in that of “ATATATACAAGTATTTTTTTTTCAAACATTATTTTT [CACACA_negctrl_site1808]”, 9.68. Regarding “TCAAAGCACAGATACACACACATATATATATATATA [CACACA_site287]”, the “gcPBM binding intensity (ln)” value was 10.1. In the case of “AAAAAAAACATACATACACACACATAAATATATATA [CACACA_site8864]” it was 11.4; in that of “TGGTATCAAAAGAATACACACACACCGACATATATA [CACACA_site9265]”, 11.1; in that of “ACAAAACATATATTCTGTACATATATAATGGTGACT [XGTACX_site6796]”, 9.77.
